# Test results published in PubChem BioAssay (EPA / NIEHS).
# Several values for one entry are separate records, joined by “and”; a condition that tells them apart may be missing. Equal values may be shown once. Where a structure was tested more than once in an assay, its records may differ in their call. Activity calls are given as the source filed them. Rule for the calls: active = hit-call score of the fitted dose curve at least 0.9, where 1 is the maximum; inactive = score below 0.9.
# How the values were obtained:
# [1] = read-out: Plasminogen activator inhibitor-1 (PAI1), SERPINE1 (gene 5054); assay: BSK_MyoF_PAI1: BioMAP Diversity Plus: MyoF Assay for Plasminogen activator inhibitor-1 (PAI1) Biomarker Activity (AID 2284256); details: primary human lung fibroblasts;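 for outcome: PAI-1 protein level measured by ELISA in fibroblast cultures; PAI-1 read 24 h after compound addition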
# How it was run: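 In this multiplexed primary-cell system, fibroblasts from human lung received compound for 24 h before ELISA detection of PAI-1; overt toxicity was checked by SRB (0.1%, TCA-fixed, 560 nm) in parallel wells.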
# [2] = read-out: Interleukin-8 (IL8), CXCL8 (gene 3576); assay: BSK_MyoF_IL8: BioMAP Diversity Plus: MyoF Assay for Interleukin-8 (IL8) Biomarker Activity (AID 2284261); details: primary human lung fibroblasts
# How it was run: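 DMSO-normalised, upward-fitted IL-8 ELISA signal; human lung fibroblasts, 24 h chemical treatment.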
# Decorin, DCN (gene 1634) = assay: BSK_MyoF_Decorin: BioMAP Diversity Plus: MyoF Assay for Decorin Biomarker Activity (AID 2284265); details: primary human lung fibroblasts
# How it was run: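 In this multiplexed fibroblast system, secreted or surface decorin is detected by ELISA one day after dosing, with increases scored against the DMSO vehicle.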
# [3] = BSK_MyoF_SRB: Viability Assessment in the BioMAP Diversity Plus: MyoF Assay (AID 2284267); details: primary human lung fibroblasts;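 note: total protein by SRB absorbance in parallel cultures as cytotoxicity measure; cells assessed 24 h after compound addition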
# How it was run: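 Cytotoxicity read-out: after 10% TCA fixation, parallel human lung fibroblast cultures were stained with 0.1% SRB at 24 h post-dosing and read at 560 nm; DMSO served as baseline.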
# [4] = read-out: Matrix Metallopeptidase 1 (MMP1), MMP1 (gene 4312); assay: BSK_MyoF_MMP1: BioMAP Diversity Plus: MyoF Assay for Matrix Metallopeptidase 1 (MMP1) Biomarker Activity (AID 2284268); details: primary human lung fibroblasts
# How it was run: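 Fibroblasts from human lung receive compound for 24 h before ELISA quantitation of MMP1. DMSO serves as baseline, and the endpoint is fitted for signal gain.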
# [5] = read-out: TIMP metallopeptidase inhibitor 1 (TIMP1), TIMP1 (gene 7076); assay: BSK_MyoF_TIMP1: BioMAP Diversity Plus: MyoF Assay for TIMP metallopeptidase inhibitor 1 (TIMP1) Biomarker Activity (AID 2284269); details: primary human lung fibroblasts
# How it was run: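 ELISA read-out of TIMP-1 from primary human lung fibroblast cultures 24 h after compound dosing; gain of signal relative to DMSO vehicle baseline defines activity.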
# [6] = read-out: Intercellular Adhesion Molecule 1 (ICAM1), ICAM1 (gene 3383); assay: BSK_BE3C_ICAM1: BioMAP Diversity Plus: BE3C Assay for Intercellular Adhesion Molecule 1 (ICAM1) Biomarker Activity (AID 2284278); details: primary human bronchial epithelial cells;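 for outcome: cell-surface ICAM-1 protein level quantified by ELISA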
# How it was run: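 ICAM-1 quantified by ELISA and fitted against DMSO baseline, 24 h post-dosing in BE3C cultures of primary human lung bronchial epithelial cells. Cytotoxicity checked in parallel cultures by total protein SRB staining.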
# [7] = read-out: Interferon-inducible T-cell alpha chemoattractant (ITAC), CXCL11 (gene 6373); assay: BSK_BE3C_ITAC: BioMAP Diversity Plus: BE3C Assay for Interferon-inducible T-cell alpha chemoattractant (ITAC) Biomarker Activity (AID 2284279); details: primary human bronchial epithelial cells
# How it was run: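 ELISA read-out of I-TAC after 24 h chemical dosing of human lung primary bronchial epithelial cells; gain-of-signal fit vs DMSO baseline. Parallel SRB total-protein staining (0.1% SRB, 10% TCA fixation, 560 nm) assessed cytotoxicity.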
# [8] = read-out: Interleukin-8 (IL8), CXCL8 (gene 3576); assay: BSK_BE3C_IL8: BioMAP Diversity Plus: BE3C Assay for Interleukin-8 (IL8) Biomarker Activity (AID 2284280); details: primary human bronchial epithelial cells
# How it was run: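 Measured at 24 h after treatment, IL-8 from human primary bronchial epithelial cells is determined by ELISA, and the response is modelled as increasing relative to DMSO negative control.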
# [9] = read-out: Epidermal growth factor receptor (EGFR), EGFR (gene 1956); assay: BSK_BE3C_EGFR: BioMAP Diversity Plus: BE3C Assay for Epidermal growth factor receptor (EGFR) Biomarker Activity (AID 2284281); details: primary human bronchial epithelial cells
# How it was run: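 Measured 24 h after dosing in primary human bronchial epithelial cultures, EGFR was read by ELISA; gain of signal over DMSO control defined activity.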
smiles,measurement,setting,value
CC(=O)c1c(C)c([N+](=O)[O-])c(C(C)(C)C)c([N+](=O)[O-])c1C,outcome,[1],inactive
same,outcome,[2],inactive
same,outcome,"Decorin, DCN (gene 1634)",inactive
same,outcome,[3],inactive
same,outcome,[4],inactive
same,outcome,[5],inactive
O=CN1CCOCC1,outcome,[6],inactive
same,outcome,[7],inactive
same,outcome,[8],inactive
same,outcome,[9],inactive
CCCCOC(=O)CCCCCCCC(=O)OCCCC,outcome,[1],inactive
same,outcome,[2],inactive
same,outcome,"Decorin, DCN (gene 1634)",inactive
same,outcome,[3],inactive
same,outcome,[4],inactive
same,outcome,[5],inactive
COc1cc(Cl)c(OC)cc1N,outcome,[1],inactive
same,outcome,[2],inactive
same,outcome,"Decorin, DCN (gene 1634)",inactive
same,outcome,[3],inactive
same,outcome,[4],inactive
same,outcome,[5],inactive
c1ccc(Oc2ccccc2)cc1,outcome,[1],inactive
same,outcome,[2],inactive
same,outcome,"Decorin, DCN (gene 1634)",inactive
same,outcome,[3],inactive
same,outcome,[4],inactive
same,outcome,[5],inactive
CC(C)(C)CC(C)(C)c1ccc(OCCOCC[N+](C)(C)Cc2ccccc2)cc1,AC50,[1],5 µM (active)
same,AC50,[2],5 µM (active)
same,outcome,"Decorin, DCN (gene 1634)",inactive
same,AC50,[3],7.98 µM (active)
same,outcome,[4],inactive
same,AC50,[5],5 µM (active)
Oc1c(Cl)cc(Cl)c(Cl)c1Cc1c(O)c(Cl)cc(Cl)c1Cl,AC50,[1],0.83 µM (active)
same,AC50,[2],13 µM (active)
same,outcome,"Decorin, DCN (gene 1634)",inactive
same,AC50,[3],5.13 µM (active)
same,AC50,[4],0.198 µM (active)
same,AC50,[5],1.07 µM (active)
CC1(C)CCC[C@]2(C)[C@H]3CCO[C@]3(C)CC[C@@H]12,outcome,[6],inactive
same,outcome,[7],inactive
same,AC50,[8],27 µM (active)
same,outcome,[8],inactive
same,AC50,[9],33.1 µM (active)
same,outcome,[9],inactive
CCOC(=O)C(C#N)=C(c1ccccc1)c1ccccc1,outcome,[6],inactive
same,outcome,[7],inactive
same,outcome,[8],inactive
same,outcome,[9],inactive
CN(C)C(=S)SC(=S)N(C)C,AC50,[1],3.95 µM (active)
same,outcome,[2],inactive
same,outcome,"Decorin, DCN (gene 1634)",inactive
same,outcome,[3],inactive
same,AC50,[4],29.4 µM (active)
same,outcome,[5],inactive
CCN(CC)C(=O)N(CC)CC,outcome,[1],inactive
same,outcome,[2],inactive
same,outcome,"Decorin, DCN (gene 1634)",inactive
same,outcome,[3],inactive
same,outcome,[4],inactive
same,outcome,[5],inactive
C=C(C)C(=O)OCC(CC)(COC(=O)C(=C)C)COC(=O)C(=C)C,AC50,[1],13 µM (active)
same,outcome,[2],inactive
same,AC50,"Decorin, DCN (gene 1634)",10.1 µM (active)
same,AC50,[3],15.5 µM (active)
same,AC50,[4],5.25 µM (active)
same,AC50,[5],32.3 µM (active)
CN(C)C(=O)Nc1ccc(Oc2ccc(Cl)cc2)cc1,AC50,[1],0.016 µM (active)
same,outcome,[2],inactive
same,outcome,"Decorin, DCN (gene 1634)",inactive
same,outcome,[3],inactive
same,outcome,[4],inactive
same,outcome,[5],inactive
CCCCCCC(CO)CCCC (configuration not stated),AC50,[6],20 µM (active)
same,outcome,[6],inactive
same,outcome,[7],inactive
same,outcome,[8],inactive
same,outcome,[9],inactive
CC(CN=Cc1ccccc1O)N=Cc1ccccc1O (configuration not stated),outcome,[6],inactive
same,outcome,[7],inactive
same,outcome,[8],inactive
same,outcome,[9],inactive
C=C(C)C(=O)OCCOCCOCCOCCOC(=O)C(=C)C,outcome,[1],inactive
same,outcome,[2],inactive
same,outcome,"Decorin, DCN (gene 1634)",inactive
same,outcome,[3],inactive
same,outcome,[4],inactive
same,outcome,[5],inactive
c1ccc2cc(Nc3ccc(Nc4ccc5ccccc5c4)cc3)ccc2c1,outcome,[1],inactive
same,outcome,[2],inactive
same,outcome,"Decorin, DCN (gene 1634)",inactive
same,outcome,[3],inactive
same,outcome,[4],inactive
same,outcome,[5],inactive
CC(=O)C1(C)CC2=C(CCCC2(C)C)CC1C (configuration not stated),AC50,[1],11.2 µM (active)
same,outcome,[2],inactive
same,outcome,"Decorin, DCN (gene 1634)",inactive
same,AC50,[3],14.6 µM (active)
same,AC50,[4],4.66 µM (active)
same,AC50,[5],20 µM (active)
COc1ccc(CCN2CCC(Nc3nc4ccccc4n3Cc3ccc(F)cc3)CC2)cc1,outcome,[1],inactive
same,AC50,[2],7.38 µM (active)
same,outcome,"Decorin, DCN (gene 1634)",inactive
same,AC50,[3],7.48 µM (active)
same,AC50,[4],3.79 µM (active)
same,outcome,[5],inactive
O=C(Nc1ccc2c(O)c(N=Nc3ccc(N=Nc4ccc(S(=O)(=O)O)cc4)cc3)c(S(=O)(=O)O)cc2c1)c1ccccc1,outcome,[6],inactive
same,AC50,[7],30.4 µM (active) and 20 µM (active)
same,outcome,[8],inactive
same,outcome,[9],inactive
O=C1OC2(c3ccccc31)c1ccc(O)c(Br)c1Oc1c2ccc(O)c1Br,AC50,[1],9.25 µM (active)
same,outcome,[2],inactive
same,outcome,"Decorin, DCN (gene 1634)",inactive
same,outcome,[3],inactive
same,outcome,[4],inactive
same,outcome,[5],inactive
C=C(C)[C@H]1CC=C(C)C(=O)C1,outcome,[1],inactive
same,outcome,[2],inactive
same,outcome,"Decorin, DCN (gene 1634)",inactive
same,outcome,[3],inactive
same,outcome,[4],inactive
same,outcome,[5],inactive
C=CC(C)(O)CCC=C(C)C (configuration not stated),outcome,[6],inactive
same,outcome,[7],inactive
same,outcome,[8],inactive
same,outcome,[9],inactive
